LMNA splice mod: qHTS Assay for Modulators of Lamin A Splicing. HeLa LMNA splicing GFP/RFP minigene ratio, 48 h. Potency, µM (doses to about 46.1 µM), for the others: at the top dose ratio change, negative = inhibition, actives largely listed as inhibitors. 200,000 tested, 0.01% active. AID 1487, 2009; active = well fitted inhibition curve with a large enough effect in the signal ratio, with a control signal flat, not every such curve was filed as active; inconclusive = small, poorly fitted or top-dose-only effect, or effect the other way, or a change in a side signal; the % refers to the signal ratio; also: % is scaled to controls: 0 for no effect and ±100 for the full control effect
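S3 HeLa cells stably expressing lamin A-EGFP splicing minigene plus DsRed2, 600 cells/well, 48 h compound exposure at 37C. Laser-scanning cytometry; analysed as GFP (500-530 nm)/RFP (575-640 nm) total intensity ratio; 0.5% DMSO vehicle.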
HPGD inh: qHTS Assay for Inhibitors of HPGD (15-Hydroxyprostaglandin Dehydrogenase) | 15-hydroxyprostaglandin dehydrogenase [NAD(+)] (Homo sapiens), P15428 | purified HPGD, NADH fluorescence kinetic, PGE2 substrate | Potency, µM, for inactives: at the top dose activity change, negative = inhibition, actives largely listed as inhibitors | 150,000 tested, 4.3% active | AID 894, 2007; active = well fitted inhibition curve with a large enough effect, not every such curve was filed as active; inconclusive = small, poorly fitted or top-dose-only effect, or another doubt; inactive = no such curve, though single readings can be large or run the other way; also: % is scaled to controls: 0 for no effect and ±100 for the full control effect
Target sequence (P15428 whole entry, looked up): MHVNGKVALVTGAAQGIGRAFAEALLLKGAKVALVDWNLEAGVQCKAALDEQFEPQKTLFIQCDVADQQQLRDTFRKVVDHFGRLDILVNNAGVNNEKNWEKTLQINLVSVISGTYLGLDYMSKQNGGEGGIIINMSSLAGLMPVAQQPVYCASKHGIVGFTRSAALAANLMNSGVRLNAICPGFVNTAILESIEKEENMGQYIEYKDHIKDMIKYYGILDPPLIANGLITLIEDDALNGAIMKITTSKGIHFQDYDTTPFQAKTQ
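NADH formation kinetics: reaction with 30 uM PGE2 and 1 mM NAD+ (final), 20 nM enzyme, Tris-HCl pH 8 with Tween 20, after 15 min compound preincubation at room temperature. Fluorescence change, last versus first of five reads.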
ALDH1A1 inh: qHTS Assay for Inhibitors of Aldehyde Dehydrogenase 1 (ALDH1A1) | Aldehyde dehydrogenase 1A1 (Homo sapiens), P00352 | Purified ALDH1A1, NADH fluorescence, propionaldehyde substrate | Potency, µM (highest dose often 75.3 µM), inactives show top-dose activity, negative = inhibition, most hits filed as inhibitors | 220,000 tested, 7.3% active; active = well fitted inhibition curve with a large enough effect, not every such curve was filed as active; inconclusive = small, poorly fitted or top-dose-only effect, or another doubt; inactive = no such curve, though single readings can be large or run the other way;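 also: plate controls were no enzyme wells and a reference inhibitor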
HTT aggregate: qHTS Multiplex Assay to Identify Dual Action Probes in a Cell Model of Huntington: Aggregate Formation (GFP); PC12 HttQ103-GFP aggregates, Acumen cytometry, 40 h; Potency, µM (doses to about 46.1 µM), for inactives: at the top dose activity change, negative = inhibition, usual class: inhibitors; 220,000 tested, 1.1% active; also: % is scaled to controls: 0 for no effect and ±100 for the full control effect; nearly all actives have a fitted effect of over 60% in size
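Aggregates are detected as GFP objects 1–25 µm with signal 6 STDEV over background in lysates of induced PC12 cells. These carry Huntingtin exon 1 with 103 glutamines fused to GFP under an ecdysone promoter; compounds titrated.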
HTT ATP protect: qHTS Multiplex Assay to Identify Dual Action Probes in a Cell Model of Huntington: Cytoprotection (ATP) | PC12 HTT-Q103 induced, cytoprotection, ATP luminescence, 40 h | Potency, µM (highest dose often 56.4 µM), without a hit: cytoprotection (ATP increase), usual class: activators | 230,000 tested, 0.14% active | AID 1471, 2008; also: % of control where 0% means no effect; nearly all actives have a fitted effect of over 45% in size
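Compounds added alongside 100 nM tebufenozide, which induces toxic Q103 huntingtin exon 1-GFP in stable PC12 cells; surviving cells quantified by luminescent ATP measurement. Medium: phenol red-free DMEM, 5% equine and 5% calf serum.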
* marks the source's active call; other numbers are inactive results; ? = inconclusive; · = no result shown; [ ] = remark or other dose. Rows were chosen to be rich in hits. Some 8.8% of all compounds tested hit in one or more screens of this group. Unless noted, calls follow the shape of the dose curve; as a rule, active = well fitted curve in the direction sought with a large enough effect; inconclusive = small, poorly fitted or top-dose-only effect, or another doubt; inactive = no such curve, though single readings can be large; an effect the other way counts as inactive or inconclusive. Potency is read from the fitted curve at half-maximal effect.

SMILES	LMNA splice mod	HPGD inh	ALDH1A1 inh	HTT aggregate	HTT ATP protect
CCN1C(=O)C(=C2C=C(C)OC(C)=C2)C(=O)N(CC)C1=S	·	·	6%	9%	13%[10 µM]
CCCCOC(=O)COc1cc(C)cc2oc(=O)c3c(c12)CCC3	0%	-22%	10µM*	-1%	1%
C=CCOC(=O)C1=C(C)OC(N)=C(C#N)[C@@]12C(=O)N(CC(N)=O)c1ccccc12	-3%	·	10%	12%	-11%
O=C(O)[C@H]1[C@H](C(=O)O)[C@H]2CC[C@@H]1O2	·	·	·	·	4%[1.9 µM]
N#CC(C#N)=Cc1ccc(N2CCCC2)cc1	·	·	10µM*	-14%	-36%
ClC1=C(Cl)C(Cl)(Cl)C(Cl)=C1Cl	·	-8%	28µM*	·	-9%
Clc1ccc2c(c1)C(c1ccccc1Cl)=NCc1nnc(N3CCN(CCOc4ccccc4)CC3)n1-2	?	-3%	10µM*	?	·
Clc1ccccc1-c1cncnc1NCCc1cnc[nH]1	?	·	6%	·	?
CCn1cnc2c(Nc3cccc(Cl)c3)nc(N[C@@H]3CCCC[C@H]3N)nc21	·	·	·	·	-59%[1.9 µM]
C=CC(=C)C	·	2%	17%	·	-14%
CC1CCCN(C(=O)CCl)C1 (configuration not stated)	?	-6%	0.63µM*	-8%	·
O=C(NC1CN2CCC1CC2)c1ccc(-c2ccc([N+](=O)[O-])cc2)o1 (configuration not stated)	-4%	-29%	0.45µM*	6%	9%[10 µM]
C=CCn1c(O)c(C(CC)=Nc2cc(OC)ccc2OC)c(=O)[nH]c1=O	-9%	-29%	?	2%	-18%[0.074 µM]
CCC(=NCc1ccco1)c1c(O)n(C)c(=O)n(C)c1=O	·	·	·	9%[9.22 µM]	4%[10 µM]
Cc1cc(C)cc(OP(=O)(Oc2cc(C)cc(C)c2)Oc2cc(C)cc(C)c2)c1	·	-14%	?	·	-71%
Cc1c(C=O)c2ccccc2n1Cc1ccc(F)cc1	?	·	1%	·	·
COc1cccc(C(C#N)N2CCCCC2)c1O (configuration not stated)	18%	2.2µM*	8%	8%	2%
N[C@@H](CP(=O)(O)O)C(=O)O	·	-2%	8%[13.5 µM]	·	-9%[10 µM]
NC(=O)c1sc2nc3c(c(-c4cccs4)c2c1N)CCCC3	?	?	?	·	16µM*
Fc1ccc(C(OCCN2CCN(CCCc3ccccc3)CC2)c2ccc(F)cc2)cc1	?	-15%	-18%	25µM*	-99%
CCCCC/C=C\C/C=C\CCCCCCCC(=O)NCCO	·	-2%	8%	·	-26%

Bioassay records as filed in PubChem.
